The values that follow come from PubChem BioAssay (NCI).

This is part of a sample that, as a whole, favours compounds with a hit. Of some 83,000 tested, about 20% had one in any assay.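 Single-concentration screen, 48 h exposure, 96-well plates. Endpoint: percent growth. Below 10 = active.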 Values without a mark were called inactive. Activity calls are given as the source filed them.

Among the test systems are DU-145 prostate; K-562 leukemia; MALME-3M melanoma; MDA-MB-231 breast; RXF 393 renal; SF-268 CNS; SF-295 CNS; SF-539 CNS; UACC-257 melanoma; M14 melanoma.
Experiment in all cases: NCI-60 one-dose screen, 48 h (100 = growth as untreated, 0 = no growth, -100 = all killed)
What all share (conditions): 10 µM unless noted

In the case of `C=C(CNCCc1ccc(O)cc1)[C@@H]1CC[C@]2(CO)CC[C@]3(C)[C@H](CC[C@@H]4[C@@]5(C)CCC(NCCO)C(C)(C)[C@@H]5CC[C@]43C)[C@@H]12` (stereo not given in full), the growth was -31% (active) in the experiment with DU-145 prostate; -49% (active) with K-562 leukemia; -90.6% (active) in the experiment on MALME-3M melanoma; -77.6% (active) in the experiment on MDA-MB-231 breast; -90.3% (active) with RXF 393 renal; -62.4% (active) with SF-268 CNS. Moreover, the growth in the experiment on SF-295 CNS is -80.8% (active); in the experiment on SF-539 CNS, -97.3% (active); in the experiment with UACC-257 melanoma it was -77.9% (active); in the experiment with M14 melanoma, -89.3% (active).

As for `COc1cnc2c(c1)C(=O)c1c-2n(CCCNCCO)c(=O)c2ccncc12`, the growth in the experiment on DU-145 prostate was 3.45% (active); in the experiment with K-562 leukemia, 5.84% (active); with MALME-3M melanoma it was -30.4% (active); with MDA-MB-231 breast, 6.98% (active); with RXF 393 renal, -11.1% (active); with SF-268 CNS, 14.8%. The growth in the experiment with SF-295 CNS is 6.34% (active); in the experiment with SF-539 CNS, -15.2% (active); in the experiment with UACC-257 melanoma, -19.3% (active); with M14 melanoma it was -1.26% (active).

On to `Cc1cc2c(O)c(-c3cc(Cl)ccc3Cl)c3sc(=O)oc3c2cc1C`, for which the growth with DU-145 prostate was 69.5%; with K-562 leukemia, 28.3%; with MALME-3M melanoma, 100%; in the experiment with MDA-MB-231 breast, 77.3%; with RXF 393 renal, 86%; with SF-268 CNS, 65%. Moreover, the growth in the experiment with SF-295 CNS is 72.5%; in the experiment on SF-539 CNS, 89.9%; in the experiment with UACC-257 melanoma, 60.8%; with M14 melanoma, 81.1%.

`O=C1/C(=C/c2cccs2)SC(=S)N1CCCN1CCOCC1`: the growth in the experiment with DU-145 prostate is 92%; with K-562 leukemia, 85.4%; in the experiment with MALME-3M melanoma, 84.3%; in the experiment on MDA-MB-231 breast it was 82.7%; in the experiment with RXF 393 renal, 99.6%; in the experiment with SF-268 CNS it was 102%. Besides, the growth is 102% in the experiment with SF-295 CNS, 92.7% in the experiment with SF-539 CNS, 93.9% with UACC-257 melanoma and 93.4% in the experiment on M14 melanoma.

As for `COC(C(=O)[C@@H](O)[C@@H](C)O)[C@@H]1Cc2cc3cc(O[C@H]4C[C@@H](O[C@H]5C[C@@H](O)[C@H](O)C(C)O5)[C@H](O)C(C)O4)cc(O)c3c(O)c2C(=O)[C@H]1O[C@H]1C[C@@H](O[C@H]2C[C@@H](O[C@H]3C[C@@H](OC)[C@H](O)C(C)O3)[C@@H](O)C(C)O2)[C@H](O)C(C)O1` (stereo not given in full), the growth in the experiment with DU-145 prostate is 53.5%; with K-562 leukemia, 38.6%; with MALME-3M melanoma it was 25.8%; in the experiment on MDA-MB-231 breast, 43.2%; with RXF 393 renal it was 27.6%; in the experiment on SF-268 CNS, 49.9%. Also, the growth with SF-295 CNS is 30.7%; with SF-539 CNS, 38.1%; in the experiment with UACC-257 melanoma, 19.9%; with M14 melanoma, 57.2%.

Regarding `OCCCC1CCN(C(Cc2ccccc2)c2ccccc2)CC1` (stereo not given), the growth in the experiment with DU-145 prostate was 103%; with K-562 leukemia it was 113%; in the experiment on MALME-3M melanoma, 93.8%; in the experiment on MDA-MB-231 breast, 97.8%; in the experiment with RXF 393 renal it was 111%; with SF-268 CNS, 90.6%. In addition, the growth was 98.7% in the experiment with SF-295 CNS, 85.6% with SF-539 CNS, 96.4% in the experiment on UACC-257 melanoma and 88.8% in the experiment with M14 melanoma.

Turning to `COc1ccc2cc(C(=O)c3coc4ccc(O)cc34)ccc2c1`, the growth with DU-145 prostate is 99.6%; in the experiment with K-562 leukemia, 81.6%; in the experiment with MALME-3M melanoma it was 92.1%; in the experiment with MDA-MB-231 breast it was 95%; in the experiment on RXF 393 renal, 115%; with SF-268 CNS, 90.1%. Besides, the growth with SF-295 CNS was 105%; with SF-539 CNS, 93.7%; with UACC-257 melanoma, 103%; in the experiment on M14 melanoma, 108%.

Take `O=C(NCCCN1CCOCC1)c1cccc(N2C(=O)/C(=C/c3ccc(F)cc3)SC2=S)c1`: the growth was 101% in the experiment on DU-145 prostate; 96.2% in the experiment on K-562 leukemia; 90.4% with MALME-3M melanoma; 88.9% with MDA-MB-231 breast; 94.2% in the experiment with RXF 393 renal; 94.1% in the experiment on SF-268 CNS. In addition, the growth in the experiment with SF-295 CNS is 95.5%; in the experiment with SF-539 CNS, 90.6%; with UACC-257 melanoma, 97.2%; in the experiment on M14 melanoma, 93.8%.

In the case of `CN[C@]12CC3(C=CC(=O)C=C3)O[C@@]1(Cc1ccc(OC)cc1)N(C)C(=O)N2`, the growth with DU-145 prostate is 85.2%; in the experiment with K-562 leukemia it was 7.19% (active); in the experiment on MALME-3M melanoma, 11.2%; with MDA-MB-231 breast, 76.9%; in the experiment on RXF 393 renal, 43.7%; in the experiment on SF-268 CNS, 66.4%. Moreover, the growth with SF-295 CNS was 103%; in the experiment with SF-539 CNS, 12.2%; in the experiment on UACC-257 melanoma, 41%; in the experiment with M14 melanoma, 9.52% (active).

With `N#Cc1nc(-c2ccccc2)oc1S(=O)(=O)N1CCOCC1`, the growth in the experiment on DU-145 prostate was 103%; with K-562 leukemia, 5.21% (active); in the experiment on MALME-3M melanoma, 39.6%; in the experiment with MDA-MB-231 breast, 98.3%; with RXF 393 renal, 91%; with SF-268 CNS it was 108%. The growth with SF-295 CNS is 98.5%; in the experiment with SF-539 CNS, 101%; with UACC-257 melanoma it was 92.8%; in the experiment on M14 melanoma it was 61.7%.

For `Cc1ccc(-c2nn(-c3ccccc3)cc2C=C2C(=O)ON=C2C(C)C)cc1`, the growth with DU-145 prostate was 88.1%; in the experiment on K-562 leukemia, 34.2%; in the experiment on MALME-3M melanoma it was 85.2%; in the experiment with MDA-MB-231 breast, 97.3%; in the experiment with RXF 393 renal, 89.9%; in the experiment on SF-268 CNS, 94.8%. For the same molecule, the growth is 96.8% with SF-295 CNS, 83.6% in the experiment on SF-539 CNS, 96.4% in the experiment with UACC-257 melanoma and 65.8% with M14 melanoma.

Turning to `O=C1COCCN1c1ccc(Nc2nc(Cl)nc(OCc3cn(Cc4ccccc4)nn3)n2)cc1`, the growth with DU-145 prostate is 90.5%; in the experiment on K-562 leukemia it was 33.2%; with MALME-3M melanoma, 96.1%; with MDA-MB-231 breast it was 95.4%; in the experiment on RXF 393 renal it was 90.7%; in the experiment with SF-268 CNS, 80.9%. The growth in the experiment on SF-295 CNS was 102%; in the experiment with SF-539 CNS it was 98.2%; in the experiment on UACC-257 melanoma it was 84.4%; in the experiment on M14 melanoma, 76.1%.

Turning to `COc1cc(CNC(=O)/C=C/C=C/c2ccc3c(c2)OCO3)ccc1OCc1cn(-c2ccc(C)c(C)c2)nn1`, the growth is 85.9% in the experiment with DU-145 prostate; 68.6% in the experiment on K-562 leukemia; 75.1% with MALME-3M melanoma; 78.7% in the experiment with MDA-MB-231 breast; 47.6% in the experiment with RXF 393 renal; 107% with SF-268 CNS. The growth with SF-295 CNS is 94.8%; in the experiment on SF-539 CNS it was 55.8%; with UACC-257 melanoma, 65%; in the experiment with M14 melanoma it was 61.4%.

Turning to `O=C1N(Cc2ccccc2Cl)c2ccccc2C12NN=C(c1cccc(Cl)c1)S2` (stereo not given), the growth in the experiment with DU-145 prostate was -46.2% (active); in the experiment on K-562 leukemia, 10.1%; in the experiment with MALME-3M melanoma it was -23.6% (active); with MDA-MB-231 breast, -4.77% (active); in the experiment with RXF 393 renal, -73% (active); in the experiment on SF-268 CNS, 26.2%. Besides, the growth in the experiment on SF-295 CNS is -44.9% (active); in the experiment on SF-539 CNS, 6.32% (active); in the experiment with UACC-257 melanoma, 18.9%; with M14 melanoma, 4.67% (active).
